Compound activity from PubChem.
In the library only some 2.2% were active in any assay of this set; here they are far more common.
MEKK2 mut-MEK5: signal of MEK5 binding to mutant human MEKK2 PB1 domain; percent response, % at 10 µM; AID 1530; bead flow cytometry, Alexa488-MEK5 binding to MEKK2 mutant; 290,000 tested, 0.35% active; in the data active = percent response above about 24%, passing the limit was not always enough
MEKK2wt PB1 HTS: raises or lowers MEK5 binding to wildtype human MEKK2 PB1 domain | 290,000 tested, 1.1% active | bead flow cytometry, Alexa488-MEK5 binding to MEKK2 WT; actives lie on both sides | Q9Y2U5 | binding response (% of control), % at 10 µM; in the data active = binding response below about 67% or above about 130%
VLA-4 inh: inhibition in a human VLA-4 binding assay; P13612; VLA-4 expressing cells, ligand binding flow cytometry; inhibition, % (about 7 µM as worked out from the volumes in the protocol); 330,000 tested, 0.2% active; AID 2557; in the data active = inhibition above about 50%
Target sequence (P13612 whole entry, looked up): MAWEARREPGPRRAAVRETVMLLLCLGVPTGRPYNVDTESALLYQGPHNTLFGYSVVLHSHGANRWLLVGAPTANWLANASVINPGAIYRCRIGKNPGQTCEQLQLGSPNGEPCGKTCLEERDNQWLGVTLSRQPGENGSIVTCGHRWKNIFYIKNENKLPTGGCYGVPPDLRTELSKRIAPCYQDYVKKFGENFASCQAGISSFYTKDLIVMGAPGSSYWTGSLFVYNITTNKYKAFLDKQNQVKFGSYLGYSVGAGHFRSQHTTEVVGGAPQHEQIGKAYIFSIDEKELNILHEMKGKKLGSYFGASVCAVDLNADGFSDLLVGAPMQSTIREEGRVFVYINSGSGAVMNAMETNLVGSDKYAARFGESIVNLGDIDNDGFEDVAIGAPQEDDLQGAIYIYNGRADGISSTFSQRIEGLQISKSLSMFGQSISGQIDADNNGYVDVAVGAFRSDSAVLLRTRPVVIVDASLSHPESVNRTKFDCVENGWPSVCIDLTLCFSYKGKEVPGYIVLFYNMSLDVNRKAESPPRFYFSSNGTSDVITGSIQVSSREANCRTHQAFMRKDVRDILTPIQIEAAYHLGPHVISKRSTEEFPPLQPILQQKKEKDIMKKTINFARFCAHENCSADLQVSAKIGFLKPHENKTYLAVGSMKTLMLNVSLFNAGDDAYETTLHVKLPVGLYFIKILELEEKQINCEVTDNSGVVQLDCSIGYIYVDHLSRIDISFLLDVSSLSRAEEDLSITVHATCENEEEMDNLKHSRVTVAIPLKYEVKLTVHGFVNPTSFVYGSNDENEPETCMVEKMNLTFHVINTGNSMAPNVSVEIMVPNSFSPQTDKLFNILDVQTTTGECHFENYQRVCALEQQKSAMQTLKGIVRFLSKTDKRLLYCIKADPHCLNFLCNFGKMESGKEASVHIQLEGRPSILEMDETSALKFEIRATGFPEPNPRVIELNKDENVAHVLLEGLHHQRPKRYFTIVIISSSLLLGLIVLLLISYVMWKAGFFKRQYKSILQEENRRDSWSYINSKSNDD
MEKK3 PB1 HTS: MEKK3-MEK5 PB1 interaction, increase or decrease; Q99759; bead-based flow cytometry, Alexa488-MEK5 binding to MEKK3; actives lie on both sides; 0 = blocked by unlabeled MEK5, 100 = vehicle; binding response (% of control), % at 10 µM; 290,000 tested, 1.4% active;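 active = binding response more than 3 SD above or below the average of its plate-row segment, actives on both sides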;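 also: Alexa488 bead fluorescence after subtracting the streptavidin-only scavenger bead signal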
MEKK2wt confirm: raises or lowers MEK5 binding to wildtype human MEKK2, retest. shares compounds with MEKK3 PB1 HTS. bead flow cytometry, Alexa488-MEK5 binding to MEKK2 WT; actives lie on both sides. binding response (% of control), % at 10 µM. 5,900 tested, 2.4% active. AID 1892; in the data active = binding response below about 16% or above about 210%; inactive = in between
MEKK2mut confirm: signal of MEK5 binding to mutant human MEKK2, retest; percent response, % at 10 µM; bead flow cytometry, Alexa488-MEK5 binding to MEKK2 mutant; shares compounds with MEKK3 PB1 HTS; 5,900 tested, 2% active; in the data active = percent response mostly above about 71%, no sharp cut-off; inactive = mostly below about 38%;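 also: higher means compound restores mutant binding toward wildtype level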
MEKK3-MEK5 inh: MEKK3-MEK5 PB1 inhibition, single concentration confirmation | shares compounds with MEKK3 PB1 HTS | bead flow cytometry, Alexa488-MEK5 binding to MEKK3; hits give low values | binding response (% of control), % at 10 µM | 5,900 tested, 1.8% active | AID 1894;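 active = binding response below 72% of control, or above a set upper limit, though filed actives all read lower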;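 also: lower values mean stronger disruption of MEK5 binding to MEKK3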
A number is an active result; - = inactive; . = no result shown; [ ] = another dose, or the depositor's remark.

SMILES	MEKK2 mut-MEK5	MEKK2wt PB1 HTS	VLA-4 inh	MEKK3 PB1 HTS	MEKK2wt confirm	MEKK2mut confirm	MEKK3-MEK5 inh
CCc1c(C)nc(SCC(=O)Nc2nc(-c3ccc(OC)cc3)cs2)[nH]c1=O	-	-	-	-	.	.	.
Cc1cc(C2=NNC(=NCCc3ccccc3)SC2)c(C)n1-c1c(C)n(C)n(-c2ccccc2)c1=O	-	-	-	50[inhibitor]	-	-	-
Nc1c(-c2ccccc2)cnn1-c1ccc(C(=O)O)cc1	-	-	-	82[inhibitor]	-	-	-
Clc1ccc(CN2CCC(Cc3ccccc3)CC2)cc1	59	199	-	-	-	-	-
CCCCN(CC)CCNC(=O)c1cn(C)c(=O)c2c1c1ccccc1n2C	-	-	-	-	.	.	.
COc1ccc(C(=O)C[n+]2cc(Br)cc3ccccc32)cc1[N+](=O)[O-]	-	-	-	-	.	.	.
Cc1ccc(C(=O)Nc2ccc(Br)c(C(F)(F)F)c2)cc1	-	170	-	-	-	-	-
O=C(C[n+]1cc(Br)cc2ccccc21)c1ccccc1	-	66[inhibitor]	-	-	-	-	70
CCCc1cnc(NCCNCC(O)COc2ccc(Cl)c(Cl)c2)nc1 (configuration not stated)	-	144	-	-	-	-	-
OC(CN1CCN(c2ccccc2Cl)CC1)c1ccccc1 (configuration not stated)	-	-	-	-	.	.	.
CC(=O)c1c(N2CCN(C)CC2)[nH]c(-c2ccccc2)nc1=S	47	23	-	-	-	-	-
Cc1ccc(NC(=O)C(C)SCC(=O)Nc2ccc(F)cc2)cc1S(=O)(=O)N1CCOCC1 (configuration not stated)	.	.	-	.	.	.	.
COC(=O)CCC(C)N1CCC(Oc2ccc(C(=O)N3CCCC3)cc2)CC1 (configuration not stated)	-	-	-	-	.	.	.
CCCOc1ccc(C2=NNC(=O)CC2)cc1	-	-	-	68[inhibitor]	-	-	-
COc1ccc(S(=O)(=O)N2CCOCC2)cc1NC(=O)CNC(=O)c1cccs1	.	.	-	.	.	.	.
CN1CCC(NCCC(c2ccc(F)cc2)c2ccc(Cl)cc2)CC1 (configuration not stated)	-	10.0[inhibitor]	-	4.0[inhibitor]	-	-	-
CCn1cc(Br)c(C(=O)NCc2ccco2)n1	-	-	-	43[inhibitor]	-	-	-
COc1cc(/C=C/C(=O)C2C(=O)C=C(C)OC2=O)cc(OC)c1O (configuration not stated)	-	-	-	135	-	-	-
Cc1cccc(NC(=O)N2CCC(NC(=O)c3ccccc3C)CC2)c1	-	2.0[inhibitor]	-	2.0[inhibitor]	-	-	-
O=C(O)C1C2C=CC(C2)C1C(=O)Nc1ccc(Cl)c(Cl)c1 (configuration not stated)	26	-	-	-	-	-	-
Cc1cnc(C(=O)OCC(=O)c2ccc(F)cc2)cn1	-	-	-	-	.	.	.
Cc1cccc(NC(=S)NNC(=O)c2ccc3c(c2)OCO3)c1	-	-	-	-	.	.	.
Cc1cccc(-n2c(=O)c3c4c(sc3n3c(=S)[nH]nc23)CCC4)c1	-	-	.	131.0	-	-	-
COc1ccccc1CC(=O)NCCN1CCCCC1	-	-	-	-	.	.	.
O=C(/C=C/c1ccc(Cl)c([N+](=O)[O-])c1)Nc1cccc(NC(=O)c2ccco2)c1	-	-	-	143	-	-	-
SMILES	MEKK2 mut-MEK5	MEKK2wt PB1 HTS	VLA-4 inh	MEKK3 PB1 HTS	MEKK2wt confirm	MEKK2mut confirm	MEKK3-MEK5 inh
C=C(C)c1cccc(C(C)(C)NC(=O)NCc2ccc(OC)cc2)c1	-	-	-	133	-	-	-
CCCSc1nnc(NC(=O)c2sc3nc(-c4cccs4)ccc3c2N)s1	-	-	-	-	.	.	.
Cc1nc2ccccc2nc1N1CCCCC1	-	-	.	-	.	.	.
C=CCN1C(=O)c2ccc(C(=O)N(C)CC(=O)Nc3cccc(F)c3)cc2C1=O	-	-	-	-	.	.	.
Cc1cc(F)ccc1S(=O)(=O)Nc1ccc(O)c(Sc2ncn[nH]2)c1	-	-	-	-	.	.	.
O=C(c1ccco1)N1CCN(CC(O)COc2ccc(Br)cc2)CC1 (configuration not stated)	-	-	-	-	.	.	.
